Whole data set: some 9,900 sequences, median “r (bound/input frequency ratio)” near 0.7, cut for the highest 2% near 6.5. Only a selection was taken, and the highest values are over-represented in it overall.
B1: ENSMUSG00000034801.21|Sos2 (ssRNA)
RNA: GGGAGUUCUACAGUCCGACGAUCGCUUCGAUAUCCGCAUGCUAGCCCUCUCCACGGAUUCCACGCAGCUGUCACUUGCUCAGCUCCAGUCACAGCAGCCUUGCUCAUCUUCCAGCUCCUCCUGUCCCACCAAGGCAGAAUUCAAGCCCUCUCUUACCAAAGCUGCCACCAAAGACUUACAAACGGGAGCUUUCCCACCCGCCACUGUAUAGACUGCCUCUGCUGGAAAAUGCAGAAACUCCUCAAUGACCUUGGCCAUAUGUAGUCAUUGACACUGGAAUAGUAUUUGUAAAGGUUUUUAAUUCUCUUGCGGUCGCACUAGUGUGGAAUUCUCGGGUGUCAAGG
B2: ENSMUSG00000042529.183|Kcnj12 (ssRNA)
RNA: GGGAGUUCUACAGUCCGACGAUCGCUUCGAUAUCCGCAUGCUAGUUUAAUCUUUCCCUACUGCCCUAAGUCCACUCAUGAAGCUCCCCAGGCCCUUCUGAGAUUGCAGAGGCUGCUUGCUCAUAGCCAUGACCCUGCCUGCUUUUGUCCCACACUGCUGGGGCAGGAUGAUGAAGCCCUGCUGGUCCCAGCCAGUCAUCUCCUGCUGGAAGGCAGAGUCUAGGGGAGAAGAGAAACACCCCCACCCCCACCCCUAUCCCGCACCAGCCCCCUGCCACCAUAGAGAUAGACCAGAGAAAUGUCACUCUUGCGGUCGCACUAGUGUGGAAUUCUCGGGUGUCAAGG
B3: ENSMUSG00000061578.815|Ksr2 (ssRNA)
RNA: GGGAGUUCUACAGUCCGACGAUCGCUUCGAUAUCCGCAUGCUAUGGGACUCUUUUUAUGAGGAACCAGUCCUGUUGAAUCGGGGUGCUCUGUAUUAGUUAUUUUUGUAACUUGUGAUUGUAACCAAAUGCCCGAUAGAAACAGCAUUCUGGCUCACAGUUUCAAAGGGCUCAGUCCAUAGCUGCCUGACUCUGUGUUUCUAGGCCUUUCUUGAGGCAAGUGUUCAUCAUGAUAGUGUGAGGGUGAGGAGGAGUUUCUUCAUGGCAAACAGGAAGCAAAGAGCAAUACAGGAAAAGGUCAGGGGCUCUUGCGGUCGCACUAGUGUGGAAUUCUCGGGUGUCAAGG
B4: ENSMUSG00000061578.1222|Ksr2|31:35;225:229 (ssRNA)
RNA: GGGAGUUCUACAGUCCGACGAUCGCUUCGAUAUCCGCAUGCUAGAAUGAGCCGCUGGGAUAUUGACAUGGAGAACACAUGAUGGAAAAAGCCUCCACACCCAACAUAACUCUCCAGAGAGAUAUUGAAAGUGAUGGGCAGAGAGUCUGACAAUGACCCAGGGGUCAUUGUGAGUCCUAGGCUGAAUCUGUAAUGGGGUCCAAAGUGCAGGAGAGACUGCAUUCACCUUGUUGGUGGGGUGGGGCUUCUUUCAUUACUUUAAGUAUCUCAUACGGCUUGAGGCAUGGGAAACAGCACCUUGUCUCUCUUGCGGUCGCACUAGUGUGGAAUUCUCGGGUGUCAAGG
B5: ENSMUSG00000022095.104|Fam160b2 (ssRNA)
RNA: GGGAGUUCUACAGUCCGACGAUCGCUUCGAUAUCCGCAUGCUAGCUGUUGCAAAAUUCCCAACUGCCUCCUGGCAGAGGCCCAAAGUAUGCUCUGCGCCCAGGCGGGGGCAGCUGCUAACAAGAGCCCUGGCGCAGCUGCAGCCAGGGCAGGCGAGAGCCUUGGAGCUGGGUGCCAGGCUCCAGCUCCAGCUCCAGCUGGUUCCUCUCUGGCGCCUUCUGAACCCGUCUCAGCAAGUCCGAAACACCUGGGCAGAGAGGUCAUUGACCAGGGAUGGGGGCCCUUGCCCUCUGAAUCCUGCCCACUCUUGCGGUCGCACUAGUGUGGAAUUCUCGGGUGUCAAGG
B6: ENSMUSG00000061578.919|Ksr2|82:86 (ssRNA)
RNA: GGGAGUUCUACAGUCCGACGAUCGCUUCGAUAUCCGCAUGCUACAAUUCUACCCAUGACAGACAUGUCCCAUCCAUGAGCCCAGAUAGUCAAAGACUUCAGCACAAGGGUGUUUAGAGUAGGCACACACGAAGUAUCAAUAAGGUUAUUGAGAUGAGGAUUUAGAAAGAUCCAUGUAUAAAAGGUCUAGAAGGAUGAAGAUCUAAAACAAGAAGACUGCAUGUUAACGCUCCUGCCACUGUUGCCCCUUCCUUUACCCUUGGCAGACAUUGCUAAUCAAUCUCAGCACAGUUUCCAACCACAGCUCUUGCGGUCGCACUAGUGUGGAAUUCUCGGGUGUCAAGG
B7: ENSMUSG00000061578.806|Ksr2 (ssRNA)
RNA: GGGAGUUCUACAGUCCGACGAUCGCUUCGAUAUCCGCAUGCUACCUCUCUCCAAUCUUUACCUUUGCCUCUACUAGAUGAUCUUGCAUCUGUCUUUGUGGGACUCUUUUUAUGAGGAACCAGUCCUGUUGAAUCGGGGUGCUCUGUAUUAGUUAUUUUUGUAACUUGUGAUUGUAACCAAAUGCCCGAUAGAAACAGCAUUCUGGCUCACAGUUUCAAAGGGCUCAGUCCAUAGCUGCCUGACUCUGUGUUUCUAGGCCUUUCUUGAGGCAAGUGUUCAUCAUGAUAGUGUGAGGGUGAGGAGCUCUUGCGGUCGCACUAGUGUGGAAUUCUCGGGUGUCAAGG
B8: ENSMUSG00000043670.134|Diras1 (ssRNA)
RNA: GGGAGUUCUACAGUCCGACGAUCGCUUCGAUAUCCGCAUGCUACCUGGCCACCCCGAGUACCACCUCUGGAAUAGCAGACGCCCACAGCACAAGCCCAGGACUGUCCCUUCAGGGGAGGCACACUGGAACCCUGAACUUGGAGUGUGGAGUGGCUGCCUGGACACUGCCCACCUGGACACCAGCCUUCUGCUGAGAUAGAGACCUUGGCACAGUGGCACCUCGACAGCCACCCCGACUGGGGGUUUGGGGUGCUGAGGGUGGGGUGCCCAGCUGAGAGUCUAUCAGCAAAGUCCCUGUGUGCGCUCUUGCGGUCGCACUAGUGUGGAAUUCUCGGGUGUCAAGG
B9: ENSMUSG00000058297.456|Spock2|123:127 (ssRNA)
RNA: GGGAGUUCUACAGUCCGACGAUCGCUUCGAUAUCCGCAUGCUAUCACACAGGUCAGAUUAUUGUCGGUCCUGCGGGCCUCAUCCUUGAAUAAGCUGCCUGCCCAGUUCCUCCAUCCGUGUUCCUGCCUGCUCCCGUUCCCUUGUUGCGGGCAGGAGAGGUAGGGCACACAUGGAAAGAGUUCAACCAAAUUACGGCAGCACCACAUCUUGCCGAGCCCUGGAGCUGCCCUACUAAGAGCCUCCUUAGCCCUGGGUGCUGGGAAGGAUGGUGUACGUUGGGGAAGUUUGAGGUUGGAGAGAGUACUCUUGCGGUCGCACUAGUGUGGAAUUCUCGGGUGUCAAGG
B10: ENSMUSG00000043670.203|Diras1 (ssRNA)
RNA: GGGAGUUCUACAGUCCGACGAUCGCUUCGAUAUCCGCAUGCUAGGGCCUGUGUCCCACCCAGAUGAGGGUGACUUAGAAUUCUGUGUUUAUGUGCCUGUGUGUGUGGAUGGGUGUGUGUCUGUCUUGGGAUGGGGUGUUCUUGCACCACUUUGUGUUCUUAGUGAGACCACAGUGUAAGUGGCCGUGUGUGUGUGUGGGGGGGGGCACCUAGACAUUGUGGUGUGUCUGUAUGGCUCUGUGUUUUCAGGGGUGGGUGACACAGGCCUGUCUGAUGAGCACCAGGUCUGUUCCAGGCUGUGGCACUCUUGCGGUCGCACUAGUGUGGAAUUCUCGGGUGUCAAGG

Biological target: TDP-43 (Homo sapiens, UniProt Q13148 1-414)
Sequence (Q13148 whole entry): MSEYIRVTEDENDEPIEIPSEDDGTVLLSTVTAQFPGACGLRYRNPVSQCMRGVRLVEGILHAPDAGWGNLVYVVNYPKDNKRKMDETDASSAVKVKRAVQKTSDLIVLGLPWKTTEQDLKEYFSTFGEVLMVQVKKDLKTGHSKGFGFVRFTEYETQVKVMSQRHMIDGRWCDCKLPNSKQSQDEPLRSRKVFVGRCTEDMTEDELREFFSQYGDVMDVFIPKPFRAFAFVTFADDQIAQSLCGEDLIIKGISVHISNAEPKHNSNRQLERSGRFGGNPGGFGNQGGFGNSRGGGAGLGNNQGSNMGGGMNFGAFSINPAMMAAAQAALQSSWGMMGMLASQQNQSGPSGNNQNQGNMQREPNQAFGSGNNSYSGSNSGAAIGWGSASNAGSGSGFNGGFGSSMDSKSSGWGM
Assay: RNA Bind-n-Seq with designed 260-mer pool; 25 mM Tris-HCl, 150 mM KCl, 3 mM MgCl2, BSA (printed 500 mg/mL), 20 units/mL SUPERase IN; pH not stated; 500 nM RNA pool, 1 h, 4 C; TDP-43 5, 50, 500 nM; high values mean tight binding
Details: protein: recombinant; tags: SBP (GST cleaved off with PreScission; pGEX-GST-SBP)
Outline: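 An in vitro-transcribed pool of 260-nt 3′ UTR oligos (500 nM) was incubated for 1 h at 4 °C with recombinant SBP-tagged TDP-43 at 5, 50 or 500 nM held on streptavidin beads. The buffer contained 25 mM Tris-HCl, 150 mM KCl, 3 mM MgCl2, BSA and SUPERase IN. Biotin-eluted bound RNA was sequenced, and binding, R, is each oligo's normalized read abundance in the bound sample over that in input.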

Binder | binding signal
B1 | 1.01 R (bound/input frequency ratio)
B2 | 1.85 R (bound/input frequency ratio)
B3 | 2.37 R (bound/input frequency ratio)
B4 | 0.49 R (bound/input frequency ratio)
B5 | 0.438 R (bound/input frequency ratio)
B6 | 0.397 R (bound/input frequency ratio)
B7 | 0.325 R (bound/input frequency ratio)
B8 | 0.868 R (bound/input frequency ratio)
B9 | 0.829 R (bound/input frequency ratio)
B10 | 7.32 R (bound/input frequency ratio)

— article PMC12864922, “TDP-43 directly inhibits mRNA accumulation in neurites through modulation of mRNA stability”
